From the supplement of paper PMC4954754
Where “and” joins values, the source holds several entries; their conditions need not be identical. Equal entries are not always repeated. ± gives the uncertainty stated by the source.

What follows are compounds tested on HEK293T-Rex XBP1-RLuc (assay: XBP1-RLuc splicing reporter activation, triplicate, relative to 500 nM thapsigargin (% of thapsigargin); higher = stronger IRE1/XBP1s reporter activation). Conditions: 6.8 µM; 18 h; screen: confirmation.
Experimental: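 HEK293T-Rex cells stably expressing the ERSE-firefly luciferase (BiP promoter, ATF6-preferring) or XBP1-splicing Renilla luciferase (IRE1/XBP1s) reporter, 1536-well plates, compound at 6.8 µM for 18 hr at 37 °C; luminescence read […] and expressed as % activation = 100*(compound - median DMSO)/(median 500 nM thapsigargin - median DMSO). Primary screen was single-pass; confirmation screen in triplicate (mean ± SD).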

COc1cccc(C(=O)Nc2sc3c(c2C#N)CC(C)CC3)c1 (stereo not given) and Cc1ccc(C(=O)Nc2sc3c(c2C#N)CCC3)cc1 are within error of each other in “XBP1-RLuc splicing reporter activation” value: 3.54 ± 0.93 for the first, 4.62 ± 0.97 for the second.

First: CCCCCCOc1ccc(/C(C)=N/NC2=NCCN2)cc1[N+](=O)[O-]
Second: CCCNC(=O)c1ccc2nc(-c3ccc4[nH]ccc4c3)sc2c1
The “XBP1-RLuc splicing reporter activation” value of the first is higher: 15 ± 0.76 for the first, -0.994 ± 0.65 for the second.

First: COC(=O)c1ccc(C(=O)Nc2ccccc2N)cc1
Second: Nc1ccccc1NC(=O)c1ccc(C(=O)Nc2ccccc2N)cc1
The “XBP1-RLuc splicing reporter activation” value of the first is higher: 9.29 ± 0.17 for the first, 4.04 ± 0.55 for the second.

First: Nc1ccc2nc(-c3cc(Cl)c(N)c(Cl)c3)[nH]c2c1
Second: Cc1ccc2nc(/C(C#N)=C/c3ccc(O)c(O)c3)[nH]c2c1
The “XBP1-RLuc splicing reporter activation” value of the first is lower: 13.2 ± 1.2 for the first, 16.5 ± 0.47 for the second.

Compared with COc1ccc(C(=O)Nc2nnc(-c3cccs3)s2)cc1, COc1cccc(C(=O)Nc2nc3ccc(C)cc3s2)c1 is higher in “XBP1-RLuc splicing reporter activation” value: 0.956 ± 0.85 for the first, 5.6 ± 0.99 for the second.

CN(C)c1ccc(/C=N/NC(=O)c2cccc(Br)c2)cc1 and CCN(CC)c1ccc(NC(=O)c2cccc(OC)c2)cc1 are within error of each other in “XBP1-RLuc splicing reporter activation” value: 1.93 ± 3.2 for the first, 0.922 ± 1.9 for the second.

CC(=O)Oc1cc(N2CCOCC2)c(OC(C)=O)c2c1C(=O)c1ccccc1C2=O and CC(=O)Oc1ccc(C(=O)OCc2ccc(Cl)cc2)cc1OC(C)=O are within error of each other in “XBP1-RLuc splicing reporter activation” value: 8.79 ± 2 for the first, 12.3 ± 2.2 for the second.

Going from COc1ccccc1-c1cc(C(=O)Nc2cc(C)ccc2O)no1 to Cc1ccc(O)c(NC(=O)c2cc(-c3ccc(F)cc3)on2)c1, the “XBP1-RLuc splicing reporter activation” value rises from 7.78 ± 1.3 to 15.9 ± 0.37.

Going from COC(=O)c1ccc2c(COC(C)=O)c(OC(C)=O)ccc2c1COC(C)=O to O=C(N/N=C/c1cccc(O)c1O)c1ccccc1I, the “XBP1-RLuc splicing reporter activation” value falls from 24.5 ± 2.2 to 11.2 ± 0.69.

First: Oc1ccc(-c2csc(-c3ccccc3)n2)cc1O
Second: Oc1ccc(-c2csc3nc(-c4ccccc4)nn23)c(O)c1
The “XBP1-RLuc splicing reporter activation” value of the first is higher: 31.3 ± 3.1 for the first, 15.3 ± 1.7 for the second.

First: COc1ccc(CCNC(=O)c2cccc(-c3ccc(N4CCOCC4)nc3)c2)cc1
Second: CCn1c(/C(C#N)=C/c2ccc(OC)cc2)nc2ccccc21
The “XBP1-RLuc splicing reporter activation” value of the first is higher: 1.79 ± 0.38 for the first, -0.629 ± 1.8 for the second.

NC(=O)c1c(NC(=O)/C=C/c2ccccc2)sc2c1CCCCC2 and O=C(N/N=C\C(Cl)=C\c1ccccc1)c1n[nH]c2c1CCCC2 are within error of each other in “XBP1-RLuc splicing reporter activation” value: 6.12 ± 0.94 for the first, 6.87 ± 1.5 for the second.

First: O=C(NCCCn1ccnc1)c1cc(-c2cccs2)on1
Second: O=C(NC1CCCC1)c1cc(-c2cccs2)on1
The “XBP1-RLuc splicing reporter activation” value of the first is higher: 7.54 ± 0.78 for the first, 4.95 ± 0.3 for the second.

Compared with Cc1ccc(O)c(NC(=O)c2cc(-c3cccnc3)on2)c1, CCCNC(=O)c1cc(-c2ccc(F)cc2)on1 is lower in “XBP1-RLuc splicing reporter activation” value: 19.8 ± 0.85 for the first, 4.12 ± 0.34 for the second.

Going from COc1c(O)cc2oc(-c3ccc(O)c(O)c3)cc(=O)c2c1O to O=c1cc(-c2ccc(O)c(O)c2)oc2ccccc12, the “XBP1-RLuc splicing reporter activation” value falls from 53.7 ± 3.8 to 20.6 ± 1.5.

Compared with N#Cc1c(NC(=O)c2ccc3ncsc3c2)sc2c1CCC2, CS(=O)(=O)c1ncc(Cl)c(C(=O)C(C#N)c2nc3ccccc3s2)n1 (stereo not given) is higher in “XBP1-RLuc splicing reporter activation” value: 1.45 ± 1.6 for the first, 19.5 ± 4.9 for the second.

Compared with O=C1NC(=Nc2ccc(F)cc2)S/C1=C\c1ccc(O)c(O)c1, CCOc1cc(/C=C2/NC(=O)N(Cc3ccc(F)cc3)C2=O)ccc1O is higher in “XBP1-RLuc splicing reporter activation” value: 17.4 ± 1.8 for the first, 33.6 ± 2.1 for the second.

First: N#Cc1ccc(-c2cccs2)nc1SCc1ccccn1
Second: Oc1ccc(/C=N/Nc2cccc3cccnc23)cc1O
The “XBP1-RLuc splicing reporter activation” value of the first is lower: 0.766 ± 2.5 for the first, 17.3 ± 2.3 for the second.

Going from COc1ccccc1-c1cnnc(N/N=C/c2c[nH]c3ccccc23)n1 to O=C1c2cc(O)ccc2-c2ccc(O)cc21, the “XBP1-RLuc splicing reporter activation” value rises from 8 ± 0.78 to 17.8 ± 0.69.

In the case of CN(C)c1ccc(C(=NO)c2ccc(N(C)C)cc2)cc1, the “XBP1-RLuc splicing reporter activation” value is reported as 6.61 ± 1.1.

In the case of O=c1cc(-c2ccc(O)c(O)c2)oc2cc(O)cc(O)c12, the “XBP1-RLuc splicing reporter activation” value is reported as 16.5 and 14.4.
